The source of these data is ChEMBL document CHEMBL3988442, “University of Dundee, Small-Polar-MMV Screening Library” (2021).

This assay concerns the target AMP-activated protein kinase, AMPK (Homo sapiens) (UniProt P54646+O43741+P54619+Q9UGJ0+Q9Y478+Q13131+Q9UGI9). Kind of assay: AMP-dependent Kinase enzyme assay. An in vitro enzyme assay that detects ADP turnover that is directly proportional to AMPK activity. This uses naive AMPK that is activated during the assay with MK-8722. Format: functional. The arrangement: scale not given: direction of the effect not stated beside the values. Conditions: 30 µM.
Take `CC1(C)O[C@@](C)([C@H]2CC3(CCN(c4ncccn4)CC3)CO2)CC[C@@H]1O`: the Percent Effect is 7.88%.
Regarding `CCOc1ccc(NC(=O)NCCS(=O)(=O)CC)cc1C`, the Percent Effect is -0.616%.
With `CC(=O)N1CCC(C(=O)N2CCC2c2nc(-c3ccc(C)s3)no2)CC1` (stereo not given) the figure was 7.15%; with `O=C(NCc1ccco1)N1CCOC(c2ccccc2Cl)C1` (stereo not given), 3.01%; with `Oc1cc(C2CCCN(Cc3cccs3)C2)nc(-c2ccccn2)n1` (stereo not given), 16.9%.
As for `O=C(CCCN1CCCCC1)N[C@H](C(=O)O)c1cccc(F)c1F`, the figure is 6.38%; as for `Cc1nc(CN2CCOCC2c2[nH]ncc2C)cs1` (stereo not given), 12.1%.
With `O=C(Nc1ccc(-c2csnn2)cc1)NC(CCO)C1CC1` (stereo not given) the figure was 12.3%.
Turning to `CN(C)Cc1cccc(-c2cccnc2C(=O)NCC2CC2)c1`, the Percent Effect came out at 20.3%.
Take `O=C1CCCCN1CCc1nc(C2(c3ccc(F)cc3)CCOC2)no1` (stereo not given): the Percent Effect came out at 0.752%.
With `COc1cccc([C@@]2(O)CC[C@@H]3CN(C(=O)c4ccn(C)n4)C[C@@H]32)c1`, the Percent Effect is 12.3%.
With `CC(C)c1nc(CC(=O)Nc2cnccc2O)cs1` the figure was -1.17%.
Regarding `Cc1cc(C2CCCN(Cc3noc(Cc4ccccc4)n3)C2)n[nH]1` (stereo not given), the Percent Effect stood at 35%.
As for `Cn1cc(CN(C(=O)c2ccc3ncsc3c2)C2CC2)cn1`, the figure is 10.2%.
On to `COc1ccc(CN(Cc2ccsc2)CC2CCCO2)cn1` (stereo not given), for which the Percent Effect came out at 5.75%.
With `Cn1ccc(C(=O)N2CCCC2c2cc(CO)[nH]n2)n1` (stereo not given) the figure was 20.7%; with `CC1(c2ncc(CN3CCSCC3)cn2)CCCCO1` (stereo not given), -1.61%.
With `CC(C)Oc1ccccc1CNC(=O)N(C)C(C)CS(C)(=O)=O` (stereo not given) the figure was 9.72%; with `CC(=O)N1CCC(c2ncc(C(=O)Nc3ccc(F)cc3)c(C)n2)CC1`, -4.39%.
On to `COC(=O)CC1CCCCN1CC(=O)NCCc1ccc(F)cc1` (stereo not given), for which the Percent Effect was 6.06%.
With `CC(=O)N[C@H]1CN(S(=O)(=O)N(C)Cc2ccccc2)C[C@@H]1C1CC1` the figure was 1.32%; with `CCCc1nnc(N2CCC(N3CCN(CCO)CC3)CC2)o1`, -0.32%.
Regarding `O=C(c1cc(C2CC2)nc2onc(-c3ccccc3)c12)N1CC[C@H](O)C1`, the Percent Effect came out at 4.74%.
With `Cc1cc(CN(C)c2nc(-c3ccco3)nc3c2CCN(C)CC3)on1` the figure was 6.52%; with `Cc1cc(N2CCC(O)(C(=O)O)CC2)nc2ccccc12`, 3.47%; with `CCCC1COCCN1Cc1ccc(NC(C)=O)cc1` (stereo not given), -4.72%.
As for `O=C(c1coc(-c2ccccc2)n1)N1CCS(=O)(=O)CC1`, the figure is 0.626%.
As for `Cc1cc(N2CCC(n3cc(CN4CCNCC4)nn3)CC2)ccn1`, the figure is -7.65%; as for `O=C(CCc1ccsc1)NCC1CCN(C2CC2)C1` (stereo not given), -5.43%.
As for `N[C@H]1CN(C(=O)c2ccc3[nH]c(CO)nc3c2)C[C@@H]1c1ccccc1`, the Percent Effect was 3.57%.
For `CN1CCN(C(=O)C2(NC(N)=O)CCCCC2)Cc2ccccc21`, the Percent Effect was found to be 0.804%.
As for `COc1ccsc1C(=O)NC1CCN(c2ccc(C#N)cc2)CC1`, the figure is 13.5%.
As for `CN(CCc1noc(C2CC2)n1)C(=O)CN1C(=O)COc2ccccc21`, the figure is -1.86%; as for `c1ccc(OCCNC2=NCCCN2)cc1`, -8.51%; as for `COCCCN1CCCC(c2nccn2CC2CCC2)C1` (stereo not given), 0.821%.
As to `CCC[C@@H]1CN(Cc2cnc3c(S(C)(=O)=O)cnn3c2)C[C@H]1N(C)C`, the Percent Effect was -10.1%.
For the molecule `COCC1CCN(C(C(=O)O)c2c(F)cccc2OC(C)C)CC1` (stereo not given), the Percent Effect came out at 5.46%.
In the case of `CC(CNC(=O)CCCn1cncn1)N1CCc2ccccc2C1` (stereo not given), the Percent Effect was 14.6%.
Regarding `O=S(=O)(NCc1ccnc(-n2ccnc2)c1)c1cncc(Cl)c1`, the Percent Effect came to 0.0234%.
As for `CN(C)c1cccc(C(=O)Nc2cnn(CC(N)=O)c2)c1`, the figure is 3.58%.
